Most compounds without a hit are left out; they make up all but 2.9% or so of the library.
NadD inh: inhibitors of Staphylococcus aureus NadD | inhibition, % at 20 µM | purified NadD enzyme, colorimetric absorbance read-out | actives 0.78% (n = 360,000); in the data active = inhibition above about 26%
GRK2 aptamer HTS: inhibitors of human GRK2 displacing RNA aptamer; inhibition of aptamer binding, % at 10 µM; bead flow cytometry, FAM-aptamer displacement from GRK2; P25098; actives 0.59% (n = 330,000);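 active = inhibition of aptamer binding above 40%, roughly 3 SD of noise, on plates passing a quality check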;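 also: median bead fluorescence of bound FAM aptamer so fluorescent compounds give negative values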
B2AR ag: human beta-2 adrenergic receptor agonism by FAP | Am2.2-beta2AR cells, FAP receptor internalization, flow cytometry | actives 0.43% (n = 340,000) | response, % (no concentration beside the values) | P07550;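 active = response above a set limit, near 3 SD of response in nonfluorescent compounds, cut at about 42% in these data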
Target sequence (P07550 whole entry, looked up): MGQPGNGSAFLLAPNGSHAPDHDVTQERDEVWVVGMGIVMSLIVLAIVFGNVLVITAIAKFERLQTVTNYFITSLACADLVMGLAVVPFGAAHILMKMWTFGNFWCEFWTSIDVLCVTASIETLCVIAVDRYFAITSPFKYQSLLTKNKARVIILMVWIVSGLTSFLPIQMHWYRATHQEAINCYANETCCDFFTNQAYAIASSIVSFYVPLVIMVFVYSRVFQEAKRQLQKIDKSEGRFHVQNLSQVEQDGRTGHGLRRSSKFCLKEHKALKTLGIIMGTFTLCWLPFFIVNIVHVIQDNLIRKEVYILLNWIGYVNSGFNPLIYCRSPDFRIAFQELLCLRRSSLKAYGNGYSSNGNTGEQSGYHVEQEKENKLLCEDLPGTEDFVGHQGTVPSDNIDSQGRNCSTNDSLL
PP1 counter: PP1-alpha (human) inhibition in PP5 counter-screen; inhibition, % at 6.7 µM; purified PP1alpha, OMFP fluorescence; P62136; actives 0.9% (n = 320,000); AID 2235;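 active = inhibition above the mean inhibition of all tested compounds plus 3 SD, computed separately for each screening campaign, cut at about 15% in these data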
Granule exo inh: lytic granule exocytosis inhibition | TALL-104 LAMP-1 surface exposure, flow cytometry; cells stimulated with thapsigargin and PMA | inhibition, % at 10 µM | actives 0.66% (n = 360,000);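 active = inhibition above about 55%, limit read from the data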
NadD inh conf: NadD (S. aureus) inhibition, single concentration confirmation; actives 13% (n = 2,000); shares compounds with NadD inh; inhibition, % at 20 µM; AID 624309; purified S. aureus NadD, colorimetric enzyme assay; in the data active = inhibition mostly above about 42%, no sharp cut-off; inactive = mostly below about 42%
Numbers without * were called inactive; . = no result shown.

SMILES	NadD inh	GRK2 aptamer HTS	B2AR ag	PP1 counter	Granule exo inh	NadD inh conf
O=C(Nc1ccc(N2CCOCC2)cc1)c1ccc2nc(-c3ccco3)c(-c3ccco3)nc2c1	10.2	0.0	15.6	-3.4	-0.8	.
CCC(=O)N(c1ccc(C(=O)O)cc1)c1nc(-c2ccc(OC)cc2)c(C)s1	7.3	2.0	7.6	0.1	3.5	.
O=C(NC1CCCCC1)c1cc(N2C(=O)CCC2=O)ccc1Cl	-5.0	0.0	-1.7	-1.8	-6.4	.
Cc1cc2nc(-c3ccccc3)c(Cc3cccc(Cl)c3)n2c(C)c1Br	37.5*	.	.	.	-1.0	25.5
C=CCOC(=O)C1=C(C)NC(=S)C(C#N)(CC=C)C1c1ccccc1Cl (centres undefined)	-1.4	1.0	0.5	-1.1	6.5	.
CCOC(=O)c1c(NC(=O)CSc2nnc(-c3c[nH]c4ccccc34)n2CCOC)sc2c1CCCC2	33.6*	4.0	9.8	10.5	7.6	37.2
Oc1ccc(C[C@@H](CN2CCCC2CN2C(=S)NC[C@@H]2Cc2ccccc2)N2C[C@H](Cc3ccccc3)N(CC3CCCCCC3)C2=S)cc1 (some centres undefined)	45.5*	.	.	.	4.1	-4.3
COc1cc(C#Cc2c(-c3cncn3C)n(C)c3ccc(-c4ccc5[nH]ccc5c4)cc23)cc(OC)c1	35.0*	0.0	15.3	-1.7	-2.9	36.1
CN(Cc1nc2ccccc2c(=O)[nH]1)C(=O)c1cc(C2CC2)nn1-c1ccccc1	-0.7	1.0	0.2	-0.1	9.6	.
COc1ccccc1Cc1c(-c2ccco2)nc2ccc(Br)cn12	44.9*	.	.	.	51.8	26.2
CC1CN(C(=O)CCc2cc(C(C)(C)C)c(O)c(C(C)(C)C)c2)CC(C)O1 (centres undefined)	-0.4	0.0	-0.8	-4.5	2.6	.
O=C(NNC(=O)c1cc(-c2ccc(Cl)cc2)nc2ccccc12)c1csc(N2CCOCC2)n1	31.1*	4.0	3.5	2.4	-2.9	37.3*
Cc1ccccc1C(=O)N=c1ccn(-c2nc3ccccc3nc2NS(=O)(=O)c2ccc(F)cc2)cc1	30.4*	7.0	10.3	0.4	-11.2	55.8*
Cc1cc(NS(=O)(=O)c2ccc(NC(=O)c3cc4c(=O)n5ccccc5nc4s3)cc2)nc(C)n1	31.4*	.	-14.7	.	0.0	46.0
COc1ccc(-c2nnc(SCC(=O)Nc3sc4c(c3C#N)CCCC4)n2-c2ccccc2)cc1	40.9*	1.0	6.6	-2.3	0.9	5.1
CCCC[C@@H]1Cc2[nH][nH]c(=O)c2[C@H](c2ccc(C(C)C)cc2)O1	38.1*	.	.	.	2.8	5.7
CCOC(=O)N1CCN(c2nnc(-c3ccccc3)c3ccccc23)CC1	-2.8	2.0	-10.2	1.5	3.3	.
Cc1cc(C)c2c(n1)sc1c(=O)[nH]c(SCc3ccccc3)nc12	29.1*	2.0	4.4	7.7	0.3	12.8
Cc1cc(C)c2cc(CN(Cc3ccc4c(c3)OCO4)Cc3nnnn3Cc3ccco3)c(=O)[nH]c2c1	37.0*	3.0	-2.5	7.8	-4.3	9.8
NC(=S)N/N=C/c1ccc(-c2ccc([N+](=O)[O-])cc2)o1	32.5*	2.0	9.1	1.9	29.0	10.3
O=c1[nH]c2cc3c(cc2cc1CN(Cc1ccccc1)Cc1nnnn1Cc1ccco1)OCCO3	33.1*	.	-12.6	.	-2.3	15.0
O=C1NC[C@@H](CCCCN2CCN(CCc3ccc(O)cc3)C(=O)C2=O)N(Cc2ccccc2)C1=O	9.0	.	.	.	5.0	.
O=C(O)c1cccc(-n2cccc2/C=C2/NC(=O)N(c3ccc(Cl)cc3)C2=O)c1	42.6*	.	-5.9	.	9.1	61.1*
Cc1ccc(Cl)cc1N1CCN(C(=O)Cc2csc(Nc3nc(=S)[nH]c4ccccc34)n2)CC1	63.0*	0.0	0.7	-0.3	-0.7	6.3
COc1cccc(C(=O)OCC(=O)c2c[nH]c3ccccc23)c1O	-12.1	0.0	-0.7	0.1	-0.8	.
SMILES	NadD inh	GRK2 aptamer HTS	B2AR ag	PP1 counter	Granule exo inh	NadD inh conf
Cc1ccc(S(=O)(=O)N2CCCC(c3nc4c(nnn4Cc4ccc5c(c4)OCCO5)c(=O)[nH]3)C2)cc1 (centres undefined)	37.1*	2.0	6.3	1.2	14.2	30.1
O=C(NCc1c(Cl)cccc1Oc1ccccc1)c1ccccc1	-6.1	3.0	-2.6	-1.6	0.3	.
Cc1cc(C)cc(NC(=O)c2cc(C)nc3ccccc23)c1	0.3	12.0	2.5	-1.9	-20.1	.
O=C(NCc1cccnc1)Nc1ccc(Cl)cc1	-4.9	0.0	-6.4	-3.9	-2.4	.
CC(C)COC(=O)C(C#N)c1nc2ccccc2nc1N1CCN(Cc2ccc3c(c2)OCO3)CC1 (centres undefined)	30.9*	0.0	-2.3	3.2	2.2	9.4
CCOc1ccccc1N(CC(=O)NCCSCc1ccco1)S(=O)(=O)c1ccccc1	10.7	0.0	6.6	-2.2	12.1	.
O=C(O)c1ccccc1/C=N/N1CCN(C2c3ccccc3-c3ccccc32)CC1	3.7	4.0	-7.5	-4.4	0.8	.
COc1ccc(/C=C/C(=O)c2nc3ccccc3n2CC(=O)c2ccc(OC)cc2)cc1	30.0*	13.0	2.1	8.7	-5.4	25.4
CC(C)C[C@@H](CN1CCCC1CN1C(=S)NC[C@@H]1Cc1ccccc1)N1C[C@H](Cc2ccccc2)N(CC2CCCCC2)C1=S (some centres undefined)	24.5	.	.	.	5.3	.
COc1ccccc1/C=C/C=N/NC(=O)c1cc(-c2ccco2)[nH]n1	42.9*	0.0	1.4	8.8	-5.0	54.0*
O=C1CCC(C(=O)OCC(=O)Nc2cc(Cl)ccc2F)=NN1	1.8	0.0	-1.1	.	16.3	.
O=c1[nH]c(C2CCN(S(=O)(=O)c3ccc(F)cc3)CC2)nc2c1nnn2Cc1ccc2c(c1)OCCO2	30.1*	0.0	5.7	2.9	-11.3	32.3
Cc1cc(C)n(-c2nc(N(c3ccccc3)c3ccccc3)nc(-n3nc(C)cc3C)n2)n1	42.4*	4.0	33.1	13.7	88.3*	21.5
CC1=C(C(=O)OC2CCCCC2)C(c2ccc(N(C)C)cc2)NC(=O)N1 (centres undefined)	3.7	0.0	6.3	2.9	-0.7	.
CCc1nnc(NC(=O)c2ccc(S(=O)(=O)N3CCc4ccccc4C3)cc2)s1	-4.7	0.0	0.2	-3.7	2.2	.
N=C1SC(c2ccccc2)C(=O)N1c1ncc(Cc2ccccc2Cl)s1 (centres undefined)	49.6*	4.0	6.8	15.6*	-4.0	50.1*
COc1ccc(CNC(=O)CCn2c(=O)oc3ccccc32)cc1	-3.0	0.0	1.2	2.9	-2.7	.
Cc1cc(=O)[nH]c(SCC(=O)N(CCC#N)c2ccccc2)c1C#N	-8.8	0.0	-1.0	-0.2	-8.2	.
O=[N+]([O-])c1ccc2[nH]cc(S(=O)(=O)N3CCN(c4cccc(Cl)c4)CC3)c2c1	31.5*	1.0	8.5	2.7	21.4	12.5
CCOC(=O)c1c(SC)n(-c2ccccc2)c(=S)n(-c2ccccc2)c1=O	-1.7	0.0	14.9	.	1.5	.
COc1ccc(/C=c2/sc3n(c2=O)C(c2ccccc2OC)C2=C(N=3)c3ccccc3CC2)cc1O (centres undefined)	52.6*	5.0	-9.5	4.9	3.1	26.9

Source: PubChem
